Screening results (PubChem BioAssay)
An excerpt weighted towards active compounds, which were near 3.3% of everything screened.
AmpC inh detg: inhibitors of E. coli AmpC beta-lactamase with detergent | Potency, µM (highest dose often 114 µM), for the others: at the top dose activity change, negative = inhibition, usual class: inhibitors | 370,000 compounds, 0.041% hits | AmpC hydrolysis of nitrocefin, absorbance 480 nm, 0.01% Triton;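 also: 0% = no-compound wells and -100% = no-enzyme wells; nearly all actives have a fitted effect of over 25% in size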
Target sequence (P00811 whole entry, looked up): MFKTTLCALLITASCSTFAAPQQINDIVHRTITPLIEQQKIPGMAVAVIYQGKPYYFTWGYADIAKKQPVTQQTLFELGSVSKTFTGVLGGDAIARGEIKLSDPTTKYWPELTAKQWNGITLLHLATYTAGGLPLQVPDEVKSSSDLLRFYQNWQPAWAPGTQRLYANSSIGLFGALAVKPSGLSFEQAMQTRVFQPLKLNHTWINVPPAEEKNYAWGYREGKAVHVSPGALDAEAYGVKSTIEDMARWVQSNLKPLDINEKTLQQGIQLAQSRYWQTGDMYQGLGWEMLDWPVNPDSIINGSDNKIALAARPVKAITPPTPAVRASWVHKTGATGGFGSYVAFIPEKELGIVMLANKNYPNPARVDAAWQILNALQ
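20 mM phosphate pH 7.0 + 0.01% (detergent screen) or 0.0001% Triton X-100; 5.3 nM AmpC reagent; cpd preinc 15 min RT; nitrocefin (800 uM stock) to start; A480 q20 s × 4 min; Activity was normalised to no-enzyme and no-compound control wells.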
RE007 growth inh: less growth of the S. pombe RE007 Vpr strain; S. pombe RE007 Vpr strain, BacTiter-Glo ATP luminescence, 24 h; Potency, µM (titrated, usually from 92.2 µM), inactives show top-dose activity change, negative = less growth, hits mostly inhibitors; 360,000 compounds, 0.21% hits; AID 651644; active = well fitted falling curve with a large enough effect; inconclusive = small, poorly fitted or top-dose-only effect; inactive = no such curve, though single readings can be large or run the other way; also: % is scaled to controls: 0 for no effect and ±100 for the full control effect; nearly all actives have a fitted effect of over 50% in size
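Fission yeast strain RE007, carrying one chromosomally integrated HIV-1 vpr copy, was seeded at OD 0.01 in PMG+AL medium with 23 nL pinned compound. After 24 h at 30 °C and 99% humidity, viability was read by BacTiter-Glo luminescence.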
Sm TGR block: S. mansoni TGR enzyme inhibition; 360,000 compounds, 3% hits; purified TGR, DTNB reduction, TNB absorbance 405 nm; Q962Y6; Potency, µM (doses to about 114 µM), for inactives: at the highest dose activity change, negative = inhibition, most hits filed as inhibitors; AID 485364; also: % is scaled to controls: 0 for no effect and ±100 for the full control effect; nearly all actives have a fitted effect of over 60% in size
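TGR 20 nM + NADPH 100 uM (dispensed conc.), cpd preinc 15 min RT; start with NADPH (500 uM addition) then DTNB (15 mM addition). Kinetic TNB absorbance, 405 nm filter. Four-parameter Hill fit across titration.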
SARS PLpro yeast: blocks SARS-CoV papain-like protease in a yeast assay. AID 485353. S. cerevisiae expressing SARS-CoV PLpro, growth rescue. 330,000 compounds, 0.19% hits. Potency, µM (top dose mostly 32.9 µM), for the others: top-dose activity, positive = growth rescue, most hits filed as activators; calls by dose curve; also: 0% is about no effect; nearly all actives have a fitted effect of over 55% in size
Tb PYK inh: inhibitors of Trypanosoma brucei pyruvate kinase; AID 624173; Q57TT1; 410,000 compounds, 0.12% hits; TbPYK enzyme, Kinase-Glo Plus ATP luminescence, 45 min; Potency, µM (highest dose often 76.8 µM), inactives show at the highest dose activity, negative = inhibition, hits mostly inhibitors; also: % is scaled to controls: 0 for no effect and ±100 for the full control effect; nearly all actives have a fitted effect of over 50% in size
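Glycolytic pyruvate kinase of T. brucei was incubated with substrate, test compound and 130 uM ADP for 45 minutes at room temperature. Luminescent Kinase-Glo Plus signal was measured after 10 minutes.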
AmpC no deterg: inhibitors of E. coli AmpC beta-lactamase without detergent | P00811 | AmpC nitrocefin hydrolysis, absorbance 480 nm, 0.0001% Triton | Potency, µM (series often up to 57.1 µM), for the others: at the highest dose activity change, negative = inhibition, hits mostly inhibitors | 330,000 compounds, 0.52% hits;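 also: plate controls were no compound for no effect and no enzyme for full effect; nearly all actives have a fitted effect of over 20% in size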
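20 mM phosphate pH 7.0 + 0.01% (detergent screen) or 0.0001% Triton X-100; 5.3 nM AmpC reagent; cpd preinc 15 min RT; nitrocefin (800 uM stock) to start; A480 q20 s × 4 min; Activity was normalised to no-enzyme and no-compound control wells.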
* hit, by the source's call; ? = inconclusive; · = not tested or not shown; ! = repeats disagree; [ ] = another dose, or the depositor's remark. Unless noted, calls follow the shape of the dose curve; as a rule, active = well fitted curve in the direction sought with a large enough effect; inconclusive = small, poorly fitted or top-dose-only effect, or another doubt; inactive = no such curve, though single readings can be large; an effect the other way counts as inactive or inconclusive. Potency is read from the fitted curve at half-maximal effect.

SMILES	AmpC inh detg	RE007 growth inh	Sm TGR block	SARS PLpro yeast	Tb PYK inh	AmpC no deterg
Cc1cc(C)c2c(=O)cc(CSCC(=O)Nc3ccccc3Cl)[nH]c2c1	15%	·	3%	·	4%	·
COc1ccc(C(CCN2CCN(c3ccccc3)CC2)c2c(O)cc(OC)cc2OC)cc1 (stereo not given)	-3%	-11%	7%	2%	2%	13%
O=C(NC1CCCCCC1)c1ccc([N+](=O)[O-])s1	0%	45µM*	-4%	-4%	4%	-25%
COC(=O)c1ccc(CS(=O)(=O)c2ccc(C)cc2)o1	-13%	-4%	11µM*	-1%	4%	-18%
O=C(Oc1ccccc1)c1cc2ccccc2oc1=O	?	-28%	-1%	1%	2%	-18%
O=[N+]([O-])/C(C(Cl)=C(Cl)Cl)=C(/Sc1ccccc1)N1CCCCC1	1%	17%	28µM*	1%	-6%	-22%
Cc1cc(C)n2nc(SCC(=O)c3ccc[nH]3)nc2n1	-15%	-10%	32µM*	4%	-21%	-6%
O=C(/C=C/c1ccc(F)cc1)c1cc(Br)ccc1O	1%	-24%	-13%	0%	-3%	-39%
Cc1ccc(C(=O)N2CCn3c(C)ccc3C2C)cc1 (stereo not given)	4%	23%	22µM*	-4%	-5%	37%
COc1cc(/C=C(\C#N)C(=O)Nc2cccc3ncccc23)ccc1O	?	·	·	0%	·	-11%
Cc1oc(/C=N/NS(=O)(=O)c2ccccc2)cc1Br	-2%	-8%	0.11µM*	-20%	-11%	-8%
COc1ccccc1S(=O)(=O)Cc1ccc(C(=O)NCc2ccco2)o1	-14%	7%	-27%	1%	-2%	-1%
Cc1cc(C=c2sc3nc4ccccc4n3c2=O)c(C)n1-c1ccccc1	·	·	·	·	0%	·
O=C1CN(c2nc3ccccc3n3cnnc23)CC(=O)N1CCc1ccccc1	?	17%	32µM*	4%	-6%	-32%
CCOc1ccc(C2C=C(c3ccc(F)cc3)Nc3ncnn32)cc1 (stereo not given)	-7%	-7%	28µM*	-11%	2%	-12%
CC(O)(CS(=O)(=O)Cc1ccccc1)c1ccc(Cl)cc1 (stereo not given)	5%	6%	-2%	-1%	0%	-27%
COc1cc(C2c3c(-c4c(C)cc(C)cc4O)n[nH]c3C(=O)N2CCCOC(C)C)cc(OC)c1OC (stereo not given)	-5%	·	-1%	·	0%	·
S=c1[nH]nc(CCSCc2ccccc2)n1-c1ccccc1	4%	7%	-5%	0%	5.6µM*	-39%
Cc1ccccc1OCc1nc(-c2cccnc2)no1	-3%	4%	40µM*	0%	-1%	-18%
Cc1cccc(NC(=O)N2CCC(N3CCN(Cc4ccccc4)C(=O)C3=O)CC2)c1C	-2%	·	0%	·	-4%	·
CCCn1c(N)c(C(c2ccc(OC)cc2)N2CCN(c3ccccc3)CC2)c(=O)[nH]c1=O (stereo not given)	1%	-6%	2µM*	-7%	-10%	16%
COc1cccc(N/N=C/c2cccc(Br)c2O)c1	-1%	4%	35µM*	-2%	0%	?
COc1ccc(CCNCc2c(C(=O)O)c(C)n(Cc3cccc(Cl)c3)c2C)c(OC)c1OC	14%	·	0%	·	0%	·
COc1ccc([C@]23Cc4ccccc4C(O2)C2=C(O3)C(=O)c3ccccc3C2=O)cc1	?	·	7.1µM*	2%[6.58 µM]	·	-57%[11.4 µM]
CCc1c(C)sc2c1CCN(Cc1cccc(F)c1)C2c1ccccc1 (stereo not given)	3%	·	-5%	·	1%	·
SMILES	AmpC inh detg	RE007 growth inh	Sm TGR block	SARS PLpro yeast	Tb PYK inh	AmpC no deterg
COc1ccc(CCNC2CC(=O)N(N(C)C)C2=O)cc1OC (stereo not given)	0%	-1%	-5%[57.1 µM]	-1%	-9%	-13%
Cc1ccc(Cn2c(C)c3cnn(CC(=O)N4CCN(c5cc(C)ccc5C)CC4)c(=O)c3c2C)cc1	7%	·	-1%	·	1%	·
Cc1[nH]n(-c2ccccc2)c(=O)c1C(C[N+](=O)[O-])c1ccc(Br)cc1 (stereo not given)	2%	10µM*	?	-40%	-11%	-51%
Cc1cc(Br)ccc1SCC(=O)OCC(=O)NCc1ccco1	2%	2%	25µM*	-3%	-8%	-11%
CCOc1cccc(C(=O)NC(=S)Nc2cccnc2)c1	?	-6%	45µM*	4%	-2%	-28%
CCOc1ccc(-c2cc(NC(=O)c3cccc(Cl)c3)c(C(=O)OC)s2)cc1	15%	·	-2%	·	4%	·
C#CCNC(=O)C1=C[C@H](C2CC2)C[C@H](OCCCCO)O1	10%	4%	45µM*	0%	0%	12%
COc1ccc2cc(C(c3nnnn3Cc3ccccc3)N3CCCCCC3)c(=O)[nH]c2c1 (stereo not given)	-3%	2%	20µM*	-9%	-2%	6%
O=C(NC(=S)NCc1cccnc1)c1ccccc1	1%	8%	-9%	6%	5%	-18%
CCN(CC1CCCO1)C(=O)CCc1nnc(Cc2ccc3c(c2)OCO3)o1 (stereo not given)	7%	-6%	28µM*	0%	-6%	11%
CCOc1ccc(N(C(C)C(=O)NC2CCCCCC2)S(C)(=O)=O)cc1 (stereo not given)	0%	12%	-5%	1%	-15%	30%
Cn1c(=Nc2ccc(N3CCOCC3)cc2)ccc2ccccc21	?	-4%	0%	3%	4%	-12%
Cn1c2ccsc2c2cnn(Cc3ccc(F)cc3)c(=O)c21	?	·	2%	-4%	·	8%
O=C(Cn1nc(-c2ccco2)ccc1=O)Nc1ccc(Cl)c(Cl)c1	-7%	17%	7.1µM*	-5%	?	-9%
COC(=O)CCCC1=CC2=C(c3ccccc3)C(=O)C(C)(OC(=O)C3CCCC3)C(=O)C2=CN1CC1CC1 (stereo not given)	-11%	0%	28µM*	1%	-5%	107%
O=C(Cn1cnc2c(NCc3ccccc3)ncnc21)NCCCc1ccccc1	·	2%	·	-3%	4%	-16%
